Assay in all cases: NCI-60 one-dose screen, 48 h (100 = growth as untreated, 0 = no growth, -100 = all killed)
For assay [1], the system named is NCI-H23 lung. The following applies: 10 µM unless noted.
Assay [2] has as its system HOP-62 NSCLC. The following applies: 10 µM unless noted.
Assay [3] concerns A549/ATCC NSCLC. The following applies: 10 µM unless noted.
For assay [4], the system named is K-562 leukemia. Particulars: 10 µM unless noted.
For assay [5], the system named is RXF 393 renal. The following applies: 10 µM unless noted.
Assay [6] concerns SF-295 CNS. The following applies: 10 µM unless noted.
Assay [7] has as its system UACC-257 melanoma. Particulars: 10 µM unless noted.
In assay [8] the test system is U251 CNS. The following applies: 10 µM unless noted.
Assay [9] has as its system LOX IMVI melanoma. Particulars: 10 µM unless noted.
In assay [10] the test system is SK-MEL-28 melanoma. Particulars: 10 µM unless noted.
Assay [11] has as its system SK-MEL-2 melanoma. Particulars: 10 µM unless noted.
The subject of assay [12] is UO-31 renal. The following applies: 10 µM unless noted.
Assay [13] concerns TK-10 renal. The following applies: 10 µM unless noted.
Assay [14] has as its system HL-60(TB) leukemia. Particulars: 10 µM unless noted.
Assay [15] deals with SR leukemia. The following applies: 10 µM.
Assay [16] has as its system OVCAR-4 ovarian. The following applies: 10 µM unless noted.
The subject of assay [17] is BT-549 breast. Particulars: 10 µM.
Assay [18] relates to HCC-2998 colon. Particulars: 10 µM unless noted.
For assay [19], the system named is NCI-H460 lung. Particulars: 10 µM unless noted.
Assay [20] deals with A498 renal. The following applies: 10 µM unless noted.

This is part of a sample that, as a whole, favours compounds with a hit. Of some 83,000 tested, about 20% had one in any assay.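 Plates (96-well) were seeded with cells, treated with compound at one concentration, and incubated for 48 hours before percent growth was determined.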 A number with no mark means an inactive call. Calls of active or inactive are those of the source. Rule for the calls: active = growth percent below 10; inactive = the rest.

We go through eight compounds from PubChem BioAssay (NCI).

Consider `O=S(=O)(O)c1ccc(-c2ccc([As](=O)(O)O)cc2)cc1`, for which the growth in [1] is 105%; in assay [2], 98.6%; in assay [3], 94.4%; in assay [4] it was 101%; in assay [5] it was 117%; in assay [6], 101%. The growth in [7] is 93.6%; in assay [8] it was 95.6%; in assay [9], 99.8%; in assay [10], 103%; in assay [11], 101%; in assay [12] it was 89.1%. For the same compound, the growth in [13] was 95.5%; in assay [14], 102%; in assay [15], 101%; in [16] it was 99.4%; in assay [17] it was 106%; in [18], 105%.

Turning to `C=CC(=O)NC(O)C(Cl)(Cl)Cl` (configuration not stated), the growth in assay [1] is 105%; in assay [2] it was 104%; in assay [19] it was 110%; in assay [3] it was 103%; in assay [4], 97.1%; in assay [5] it was 129%. Besides, the growth in assay [6] was 95.6%; in assay [7], 92.3%; in [8] it was 102%; in assay [10] it was 103%; in assay [11], 84.3%; in assay [12], 94.9%. Moreover, the growth in assay [13] was 95.9%; in [20] it was 120%; in assay [14], 97.7%; in assay [15], 90.8%; in assay [16] it was 122%; in [17] it was 97.5%. Further, in assay [18], the growth is 104%.

For the compound `Nc1nc(N)c(-c2ccc(Cl)c(Cl)c2)c(/C=C/c2ccc(S(=O)(=O)F)cc2)n1`, the growth in assay [1] was 106%; in [2] it was 91.3%; in [19] it was 77%; in assay [3], 81.3%; in assay [4] it was 53.4%; in assay [5] it was 90.6%. Also, the growth is 76.3% in assay [7]; 89.1% in [8]; 69.1% in assay [9]; 98.1% in assay [10]; 86.3% in assay [11]; 74.7% in [12]. The growth in [13] was 86.8%; in [20] it was 87.7%; in assay [14], 91.9%; in assay [15], 76.3%; in assay [16], 100%; in assay [17], 94.6%. In addition, the growth in [18] is 111%.

Regarding `CCOc1cc(/C=N\Nc2nnc(C)n2N)c(C)cc1N(CCCl)CCCl`, the growth in [1] was -20.2% (active); in assay [2], 22.6%; in [19], 4.94% (active); in assay [3], 14.5%; in [4] it was 7.77% (active); in assay [5] it was 29.7%. Further, the growth is -26.6% (active) in assay [6]; -5.96% (active) in [7]; 14.4% in assay [8]; 1.98% (active) in assay [9]; 17.2% in assay [11]; -42.2% (active) in [12]. Besides, the growth in assay [13] is 31%; in assay [20], -26% (active); in [14], -48.9% (active); in assay [15], -12.6% (active); in [16], 14.6%; in assay [17], 17%. Also, the growth in assay [18] is 3.97% (active).

Turning to `CNC(=O)Oc1ccccc1`, the growth is 107% in assay [1]; 116% in assay [2]; 104% in assay [19]; 94.9% in [3]; 109% in assay [4]; 112% in assay [5]. Moreover, the growth is 102% in assay [7]; 108% in [8]; 106% in [9]; 86.2% in assay [10]; 118% in assay [11]; 98.8% in [12]. Further, the growth in assay [13] was 122%; in assay [20] it was 120%; in assay [14], 120%; in [15] it was 99%; in [16], 88.7%; in [17] it was 105%. Also, the growth in assay [18] was 119%.

`CCCCn1cc(C(=O)/C(C#N)=C/c2cc3ccccc3nc2Cl)c2cc(OC)ccc21`: the growth was 92.8% in [1]; 86.1% in assay [2]; 101% in [19]; 102% in [3]; 47.5% in [4]; 95.9% in assay [6]. Also, the growth in assay [7] is 98.5%; in assay [8] it was 83.2%; in assay [9], 74%; in assay [10], 107%; in [11] it was 115%; in [12], 61.6%. Besides, the growth was 101% in assay [13]; 94.8% in [20]; 88.7% in assay [14]; -12% (active) in [15]; 95.5% in assay [16]; 91.7% in assay [17]. Also, the growth in assay [18] is 96.8%.

`C[CH2][Pb]([CH2]C)([CH2]C)[O]C(=O)COc1ccccc1`: the growth was -6.75% (active) in [1]; -9.05% (active) in [2]; 4.05% (active) in assay [19]; 4.92% (active) in [4]; 7.08% (active) in [5]; -62.3% (active) in assay [6]. In addition, the growth is -1.93% (active) in assay [8]; -35.8% (active) in assay [9]; -0.355% (active) in assay [11]; -6.3% (active) in [12]; -2.32% (active) in assay [20]; -48.1% (active) in [14]. Besides, the values for the growth in [16], in assay [17] and in assay [18] were 14.8%, -11.4% (active) and -52% (active), respectively.

In the case of `CC1(C)N=C(N)N=C(N)N1c1ccc(OCCCCNC(=O)c2ccc(S(=O)(=O)F)cc2)c(Cl)c1`, the growth in assay [1] was 68.1%; in assay [2] it was 102%; in assay [19], 19.8%; in assay [3], 51%; in assay [4], 16.2%; in [5], 76.3%. Further, the growth is 54.7% in assay [7]; 57.2% in assay [8]; 25.7% in assay [9]; 96% in [10]; 82.4% in [11]; 77% in assay [12]. Besides, the growth in [13] is 57.9%; in [20] it was 105%; in assay [14], 36.2%; in assay [15], 34.8%; in [16], 107%; in assay [17] it was 79.5%. Also, the growth in assay [18] is 83.1%.
